Screening results (PubChem)
PLK1 PBD block: qHTS for Inhibitors of PLK1-PDB (polo-like kinase 1 - polo-box domain): Primary Screen. Serine/threonine-protein kinase PLK1 (Homo sapiens), P53350. Plk1 PBD binding of FITC phosphopeptide, fluorescence polarization. Potency, µM, inactives show max response, negative = inhibition, usual class: inhibitors. hit rate 2.8% among 360,000. AID 720504, 2013; note: potency is the fitted concentration of half-maximal effect; series mostly up to about 57 µM; % is set by controls: 0 for no effect and ±100 for the full control effect; nearly all actives have a fitted effect of over 65% in size
JMJD2A Tudor: qHTS Assay for Inhibitors of JMJD2A-Tudor Domain. hit rate 4.4% among 390,000. Lysine-specific demethylase 4A (Homo sapiens), O75164. AlphaScreen JMJD2A-Tudor / H3K4me3 peptide binding. Potency, µM (titrated, usually from 114 µM), without a hit: at the highest dose activity change, negative = inhibition, hits mostly inhibitors; note: potency is the fitted concentration of half-maximal effect; % is set by controls: 0 for no effect and ±100 for the full control effect; nearly all actives have a fitted effect of over 50% in size
G9a block: qHTS Assay for Inhibitors of Histone Lysine Methyltransferase G9a | Potency, µM (titrated, usually from 102 µM), without a hit: at the top dose activity, negative = inhibition, actives largely listed as inhibitors | hit rate 8.8% among 350,000 | G9a H3K9 monomethylation, AlphaScreen, 2 h; note: potency is the fitted concentration of half-maximal effect; % is set by controls: 0 for no effect and ±100 for the full control effect; nearly all actives have a fitted effect of over 75% in size
Target sequence (Q96KQ7 913-1193 limits assumed): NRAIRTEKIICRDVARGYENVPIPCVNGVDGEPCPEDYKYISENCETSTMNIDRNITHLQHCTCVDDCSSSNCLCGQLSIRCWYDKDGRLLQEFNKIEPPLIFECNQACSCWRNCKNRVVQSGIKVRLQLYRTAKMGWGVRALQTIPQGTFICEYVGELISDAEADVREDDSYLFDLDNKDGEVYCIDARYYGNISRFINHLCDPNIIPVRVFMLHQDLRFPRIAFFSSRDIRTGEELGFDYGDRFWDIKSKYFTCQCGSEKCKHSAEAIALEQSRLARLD
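Compounds were preincubated with 20 nM G9a for 15 min, after which biotinylated H3K9 peptide (500 nM) and SAM (20 uM) started a 2 h room-temperature reaction. Monomethylated product was quantified by antibody-based AlphaScreen chemiluminescence.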
HP1b chromo inh: HTS for Inhibitors of HP1-beta Chromodomain Interactions with Methylated Histone Tails | Chromobox protein homolog 1 (Homo sapiens), P83916 | AlphaScreen HP1-beta / biotin-H3K9me3 peptide binding | Potency, µM (titrated, usually from 114 µM), for inactives: at the top dose activity change, negative = inhibition, usual class: inhibitors | hit rate 0.56% among 390,000; note: potency is the fitted concentration of half-maximal effect; nearly all actives have a fitted effect of over 70% in size
Target sequence (P83916 whole entry, looked up): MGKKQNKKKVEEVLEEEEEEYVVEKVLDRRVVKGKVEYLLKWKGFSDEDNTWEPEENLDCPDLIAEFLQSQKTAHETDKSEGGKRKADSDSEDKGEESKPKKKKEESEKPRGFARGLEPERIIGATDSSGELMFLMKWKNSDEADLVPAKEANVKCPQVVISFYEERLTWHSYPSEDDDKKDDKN
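HP1-beta protein (50 nM final) preincubated 30 min at room temperature with biotinylated H3(1-18)K9me3 peptide (50 nM) in PBS pH 7.4, 0.01% Tween-20, then compound added for 30 min. AlphaScreen streptavidin donor/nickel chelate acceptor beads (10 ug/mL final), 30 min dark, luminescence read.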
BAZ2B block: qHTS Assay for Inhibitors of BAZ2B. Bromodomain adjacent to zinc finger domain protein 2B (Homo sapiens), Q9UIF8. AlphaScreen BAZ2B-H3K14Ac peptide displacement. Potency, µM (series often up to 114 µM), inactives show top-dose activity change, negative = inhibition, most hits filed as inhibitors. hit rate 4.4% among 360,000; note: potency is the fitted concentration of half-maximal effect; % is set by controls: 0 for no effect and ±100 for the full control effect; nearly all actives have a fitted effect of over 60% in size
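Protein-peptide AlphaScreen: BAZ2B 50 nM, b-H3K14Ac 50 nM, 1x PBS pH 7.4 + 0.01% Tween-20. Preincubation 30 min RT; cpd 30 min RT (top 110 uM); beads 20 min RT, light-protected.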
PI5P4K alpha inh: qHTS for Inhibitors of phosphatidylinositol 5-phosphate 4-kinase (PI5P4K). PI5P4Kalpha enzyme, ADP-Glo luminescence, 60 min; stronger effect = lower value. max response, %. Phosphatidylinositol 5-phosphate 4-kinase type-2 alpha (Homo sapiens), P48426. AID 652105, 2013. hit rate 1.2% among 330,000; active = max response of -50% or lower; inconclusive = between -30% and -50%; inactive = -30% or higher; note: value at the top dose of about 77 µM; % is set by controls: 0 for no effect and ±100 for the full control effect
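Enzyme plus substrate dispensed, test compounds pinned in, then ATP (5 microM final) added. After 60 min at RT, ADP-Glo reagent 1 for 45 min and reagent 2 for 30 min preceded luminescence imaging.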
Active calls of the source: *; [ ] = remark or other dose. An excerpt weighted towards active compounds, which were near 12% of everything screened. Unless noted, calls come from the whole dose curve; as a rule, active = well fitted curve in the direction sought with a large enough effect; inconclusive = small, poorly fitted or top-dose-only effect, or another doubt; inactive = no such curve, though single readings can be large; an effect the other way counts as inactive or inconclusive.

How did Cc1ccc(NC(=O)CN2C(=O)CSc3ccc(S(=O)(=O)N(C)C)cc32)c(C)c1 do in these assays?
JMJD2A Tudor: -15%; G9a block: 4%[59 µM]; HP1b chromo inh: 16%; BAZ2B block: -8%

Results for N=c1c2c(ncn1-c1ccccc1)Oc1ccc3ccccc3c1C2c1ccc2c(c1)OCO2 (stereo unspecified) ?
JMJD2A Tudor: 45µM*

Results for Cc1ccc(S(=O)(=O)c2nc(C(C)(C)C)oc2N2CCOCC2)cc1 ?
PLK1 PBD block: inconclusive; JMJD2A Tudor: 35µM*; G9a block: 8.9µM*; HP1b chromo inh: 50µM*; BAZ2B block: 0%

How did O=C(O)/C=C/c1ccc2ccccc2n1 do in these assays?
PLK1 PBD block: -5%; JMJD2A Tudor: -10%; G9a block: -4%[59 µM]; HP1b chromo inh: 27%; BAZ2B block: 3%

Results for CN(C)CC(=O)N1CCc2ccccc2C1 ?
PLK1 PBD block: 8%; JMJD2A Tudor: 11µM*; G9a block: inconclusive; HP1b chromo inh: -33%; BAZ2B block: 50µM*; PI5P4K alpha inh: -5

Results for COc1ccc(NC(C)C(=O)N/N=C/c2c(O)ccc3ccccc23)cc1 (stereo unspecified) ?
PLK1 PBD block: -7%; JMJD2A Tudor: -13%; G9a block: 45µM*; HP1b chromo inh: 50%; BAZ2B block: 0%; PI5P4K alpha inh: -1

How did Cc1ccc([C@@H]2CC=C(C(=O)O)[C@H](c3ccc(Cl)cc3)N2S(=O)(=O)c2ccccc2C)cc1 do in these assays?
PLK1 PBD block: 21µM*; JMJD2A Tudor: -25%; HP1b chromo inh: 15%; PI5P4K alpha inh: 0

Results for CSc1ccccc1C(=O)Nc1cc(C)ccc1C ?
PLK1 PBD block: -13%; JMJD2A Tudor: -11%; G9a block: 40µM*; HP1b chromo inh: 22%; BAZ2B block: -2%; PI5P4K alpha inh: -2

How did Cc1ccc(OCCN(C)C)c([N+](=O)[O-])c1 do in these assays?
PLK1 PBD block: -4%; JMJD2A Tudor: 8.9µM*; G9a block: inconclusive; HP1b chromo inh: inconclusive; BAZ2B block: inconclusive; PI5P4K alpha inh: 4

Results for Cc1ccc2nc(N(CCN(C)C)C(=O)c3ccc4c(c3)OCCO4)sc2c1 ?
PLK1 PBD block: 0%; JMJD2A Tudor: inconclusive; G9a block: 45µM*; HP1b chromo inh: 15%; BAZ2B block: inconclusive; PI5P4K alpha inh: -6

How did CN(C)c1ccc(C(=O)/C=C/c2cccnc2)cc1 do in these assays?
PLK1 PBD block: -16%; JMJD2A Tudor: -24%; G9a block: -43%; HP1b chromo inh: 9%; BAZ2B block: inconclusive; PI5P4K alpha inh: -3

How did Cc1ccc(C(=O)C2CCNCC2)cc1 do in these assays?
PLK1 PBD block: 1%; JMJD2A Tudor: -9%; HP1b chromo inh: 16%; BAZ2B block: 15%; PI5P4K alpha inh: 2

Results for CCn1cc(C(=O)NCc2ccco2)c2cc(OC)c(OC)cc2c1=O ?
PLK1 PBD block: 1%; JMJD2A Tudor: -17%; G9a block: inconclusive; HP1b chromo inh: 17%; BAZ2B block: 5%; PI5P4K alpha inh: 2

What do the screens show for `Cc1ccc(C)c(Nc2nn3c(=O)c4ccc(C(=O)NCCc5ccccc5)cc4nc3s2)c1`?
JMJD2A Tudor: -2%; G9a block: -2%[59 µM]; HP1b chromo inh: 24%; BAZ2B block: -11%

Results for COc1cccc(/C=C/C(=O)c2ccc3c(c2)OCCO3)c1OC ?
PLK1 PBD block: -13%; JMJD2A Tudor: -18%; G9a block: 2%[0.501 µM]; HP1b chromo inh: 9%; BAZ2B block: -25%; PI5P4K alpha inh: 2

What do the screens show for `Cc1ccc2c(c1)c(C)c(C)n2CC(O)Cn1nc(C)cc1C` (stereo unspecified)?
PLK1 PBD block: -7%; JMJD2A Tudor: inconclusive; G9a block: 45µM*; HP1b chromo inh: -24%; BAZ2B block: -51%; PI5P4K alpha inh: 7

What do the screens show for `O=C(COc1ccc(Br)cc1)N(Cc1nnc(-c2ccccc2Cl)o1)C1CC1`?
PLK1 PBD block: -1%; PI5P4K alpha inh: 2

Results for COc1ccc(NC(=O)Cn2c(=O)n(Cc3ccco3)c(=O)c3sc4ccccc4c32)cc1Cl ?
JMJD2A Tudor: -19%; G9a block: -4%[59 µM]; HP1b chromo inh: 14%; BAZ2B block: -9%

What do the screens show for `Cc1cc(C)cc(NC2=CC(c3cccc(F)c3)N(c3cc(C)cc(C)c3)C2=O)c1` (stereo unspecified)?
JMJD2A Tudor: -9%; G9a block: 2%[59 µM]; HP1b chromo inh: 21%; BAZ2B block: -18%

Results for CCc1c(C(C)S(=O)(=O)c2ccc(C)cc2)[nH]c(=O)n1-c1ccc(OC(F)(F)F)cc1 (stereo unspecified) ?
PLK1 PBD block: 27µM*; JMJD2A Tudor: -23%; G9a block: 10µM*; HP1b chromo inh: 61%; BAZ2B block: -22%; PI5P4K alpha inh: -6

Results for COc1cc(NC(=O)Cn2cnc(S(=O)(=O)N3CCOCC3)c2)cc(OC)c1OC ?
PLK1 PBD block: 0%; JMJD2A Tudor: 2%; G9a block: 67%; HP1b chromo inh: 13%; BAZ2B block: -12%; PI5P4K alpha inh: -8

Results for CCOC(=O)C(C(=O)Nc1ccccn1)C1CCCCC1 (stereo unspecified) ?
PLK1 PBD block: -9%; JMJD2A Tudor: 89µM*; G9a block: 50µM*; HP1b chromo inh: 21%; BAZ2B block: 1%; PI5P4K alpha inh: -3

Results for CNc1cc(F)nc(F)n1 ?
PLK1 PBD block: 9.5µM*; JMJD2A Tudor: inconclusive; G9a block: 9%; HP1b chromo inh: 10%; BAZ2B block: 0%; PI5P4K alpha inh: -19

What do the screens show for `Cc1ccc2nc(-c3ccc(O)c(O)c3)cn2c1`?
PLK1 PBD block: inconclusive; JMJD2A Tudor: 22µM*; HP1b chromo inh: inconclusive; BAZ2B block: 50µM*; PI5P4K alpha inh: -19

Results for O=C(Oc1cccc(C(=O)N2CCOCC2)c1)c1ccc(Br)cc1 ?
PLK1 PBD block: -9%; JMJD2A Tudor: -14%; G9a block: -10%[59 µM]; HP1b chromo inh: 17%; BAZ2B block: 23%
